TCR act – Activators of T cell receptors: qHTS campaign | primary human leukocytes, anti-CD3, IL-2 HTRF, 48 h | Potency, µM (doses to about 9.22 µM), usual class: activators | 330,000 tested, under 10 active | AID 504894, 2011
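IL-2 release read by HTRF sandwich (Eu cryptate donor, d2 acceptor, 665 nm emission) after 48 hr exposure of primary human leukocytes to compound together with anti-CD3 beads in the absence of co-stimulatory signals.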
ClpP mod – qHTS Assay for Activators of ClpP; Potency, µM (series often up to 57.5 µM); purified B. subtilis ClpP, FRET peptide cleavage, 20 min; actives 1.9% (n = 340,000); active = well fitted falling curve with a large enough effect; inconclusive = small, poorly fitted or top-dose-only effect; inactive = no such curve, though single readings can be large or run the other way; note: the source files actives as falling curves though it sought activators and does not explain the sign; nearly all actives have a fitted effect of over 65% in size
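Purified B. subtilis ClpP, 10 microg/mL final in Tris/HCl pH8 with KCl, BSA, glycerol and Tween-20, cleaved an Abz/nitrotyrosine-quenched decapeptide. Fluorescence (ex 320, em 430) was read at 0 and 20 min at room temperature. Delta was normalized to 5.8 microM ADEP and DMSO/no-enzyme controls.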
Nrf2 inh – Nrf2 qHTS screen for inhibitors. A549 ARE-Fluc reporter, luciferase luminescence, 18-24 h. Potency, µM (series often up to 46 µM), usual class: inhibitors. actives 2.1% (n = 360,000). AID 504444, 2011; note: nearly all actives have a fitted effect of over 60% in size
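Concentration-response testing used A549 ARE_Fluc cells at 5000 cells/well. Following an 18-24 h compound incubation, viability was read by fluorescence (Ex 405/Em 525) and luciferase output by luminescence.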
Nrf2 ARE act – qHTS of Nrf2 Activators; AREc32 ARE-luciferase reporter (MCF7-derived line), luminescence, 24 h; Potency, µM (top dose mostly 46.1 µM), hits mostly activators; actives 0.31% (n = 410,000); note: nearly all actives have a fitted effect of over 65% in size
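Each well held 1000 AREc32 cells, which were incubated with compound for 24 hr at 37 deg C after overnight attachment, and ARE reporter activity was quantified by firefly luciferase luminescence.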
miR-21 act – qHTS Assay for Modulators of miRNAs and/orActivators of miR-21; AID 2288, 2010; 340,000 tested, under 10 active; Potency, µM (top dose mostly 38.3 µM), most hits filed as activators; HeLa miR-21 FLuc reporter, luciferase, 48 h;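 note: miR-21 action dims this reporter so a rising signal means less miR-21 action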
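HeLa cells stably expressing CMV-driven firefly luciferase with a downstream miR-21 binding sequence, endogenously expressing miR-21, were treated with titrations (up to about 40uM final) for 48 hours at 37 degree Celsius. Luciferase luminescence was read after lysis.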
A549 tox – Nrf2 qHTS screen for inhibitors: counterscreen for cytotoxicity | A549 ARE-Fluc cells, CellTiter-Fluor viability, 18-24 h | Potency, µM (titrated, usually from 46 µM), actives largely listed as inhibitors | actives 0.16% (n = 390,000) | AID 504648, 2011
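A549 ARE_Fluc cells in 5% FBS OPTI-MEM were exposed to compounds in concentration-response for 18-24 h at 37 deg C. Viability was read by CellTiter-Fluor fluorescence (Ex 405/Em 525) after 30 min, before the luciferase read.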
Large screens that a line does not name were inactive. A selection: hits, their analogues and other compounds. The true share with any hit is near 3.7%. Unless noted, calls come from the whole dose curve; as a rule, active = well fitted curve in the direction sought with a large enough effect; inconclusive = small, poorly fitted or top-dose-only effect, or another doubt; inactive = no such curve, though single readings can be large; an effect the other way counts as inactive or inconclusive.

CCOc1ccc(C(C)=O)cc1COC(=O)CNC(=O)C12CC3CC(CC(C3)C1)C2	none (no result: ClpP mod, miR-21 act)
CCOc1ccc(-c2c(C(=O)N/N=C/c3cccs3)nnn2-c2nonc2N)cc1	Nrf2 inh 12µM
Cc1csc(NC(=O)c2cccs2)n1	none
CN(C(=O)c1cccc(NC(=O)Cc2cccc([N+](=O)[O-])c2)c1)C1CCC1	Nrf2 inh inconclusive (no result: miR-21 act)
C=CCNc1oc(-c2ccc(OC)cc2)nc1C#N	Nrf2 inh inconclusive
COC(=O)c1ccc(CNC(=O)c2ccc(S(=O)(=O)N(C)c3ccccc3OC)cc2)cc1	Nrf2 inh 23µM (no result: miR-21 act)
COc1ccc(OC)c(/C=C/C(=O)Nc2cccc(S(=O)(=O)NC3=NCCCCC3)c2)c1	Nrf2 inh inconclusive (no result: miR-21 act)
Cc1cccc2sc(NC(=O)C3CCN(S(=O)(=O)c4cc([N+](=O)[O-])ccc4Cl)CC3)nc12	Nrf2 inh 11.6µM, A549 tox inconclusive
CCc1ccccc1N1CC(C(=O)N2Cc3ccccc3CC2C(N)=O)CC1=O (stereo unspecified)	none (no result: miR-21 act)
CCOC(=O)Cc1c(C)nc2cc(-c3ccc(C(C)(C)C)cc3)[nH]n2c1=O	ClpP mod 32µM (no result: Nrf2 inh)
O=C(Nc1cccc(C(F)(F)F)c1)c1cccnc1NCCc1ccccc1	ClpP mod 28µM
CC(C)(C)OC(=O)N1C2C=CC1C1=COCCN1C2=O (stereo unspecified)	none (no result: TCR act, ClpP mod, Nrf2 ARE act, miR-21 act)
CCOc1ccc(-c2nc(C#N)c(NCC(C)C)o2)cc1	ClpP mod 40µM, Nrf2 inh inconclusive
O=S(=O)(O)c1cc(O)c(N=Nc2ccc(O)cc2O)c2ccccc12	Nrf2 inh inconclusive, A549 tox 21µM (no result: ClpP mod, miR-21 act)
Cc1nn(-c2ccccc2)c(Cl)c1C(=O)NNC(=O)c1ccccc1O	none (no result: miR-21 act)
CN(C)S(=O)(=O)c1cccc(NC(=O)COC(=O)[C@H](Cc2ccccc2)NC(=O)c2ccco2)c1	ClpP mod 28µM (no result: miR-21 act)
O=C(c1sc2cccc(Cl)c2c1Cl)N1CCN(CCc2ccccn2)CC1	none
CCC1CCCN1Cn1cnc2c([nH]c3ccc(C)cc32)c1=O (stereo unspecified)	ClpP mod 28µM
CCN1CCN(Cc2ccc(NC(=O)c3ccc(C)c(NC(=O)c4cncc(-c5cccs5)c4)c3)cc2C(F)(F)F)CC1	Nrf2 inh 8.2µM, A549 tox inconclusive (no result: miR-21 act)
COc1ccc(-c2csc(N3CCN(C(=O)c4ccccc4)CC3)n2)cc1	Nrf2 inh 13µM
CCN(C(=O)c1nn(-c2ccc(OC)c(Cl)c2)c(=O)c2c1c1ccccc1n2C)c1cccc(C(F)(F)F)c1	ClpP mod inconclusive (no result: TCR act)
Cc1ccc2[nH]c(-c3cccc(N)c3)cc2c1	ClpP mod 16µM, Nrf2 inh inconclusive
Oc1ccc(Br)cc1/C=N/Nc1nc(N2CCCCC2)nc(N2CCOCC2)n1	A549 tox inconclusive (no result: ClpP mod)
COc1cc2[nH]c3c(=O)n(CCN4CCCCC4)cnc3c2cc1OC	ClpP mod 14µM, A549 tox inconclusive
O=[N+]([O-])c1ccc(O)c2ncccc12	Nrf2 inh 3.7µM, miR-21 act inconclusive, A549 tox 13µM
Cc1nn(-c2ccccn2)c2c1-c1nc(N3CCOCC3)ncc1CC2	none
Cc1cc(C)cc(NC(=O)c2ccc(NC(=O)C3C4CC5OC(=O)C3C5C4)cc2)c1 (stereo unspecified)	ClpP mod 32µM, Nrf2 inh inconclusive
Nc1c(S(=O)(=O)c2ccccc2)c2nc3ccccc3nc2n1C1CC1	Nrf2 inh inconclusive (no result: ClpP mod)
CC(C)CNC(=O)CSc1ccc(Cl)cc1	ClpP mod 25.1µM, Nrf2 inh inconclusive
CCCCN(C(=O)C1CCC(CNS(=O)(=O)c2cccc3nsnc23)CC1)c1ccccc1 (stereo unspecified)	Nrf2 inh 26µM (no result: TCR act)
CCNc1oc(-c2cccc3ccccc23)nc1C#N	none
CC(C)Oc1ccc(C(=O)Nc2nc3c(s2)CC(C(C)(C)C)CC3)cc1 (stereo unspecified)	ClpP mod inconclusive (no result: TCR act)
COc1ccccc1N(C)S(=O)(=O)c1ccc(C(=O)Nc2ccc3nc(C)sc3c2)cc1	Nrf2 inh 18µM
COc1cccc(NC(=O)C2C3CC4OC(=O)C2C4C3)c1 (stereo unspecified)	none (no result: Nrf2 inh)
COc1ccc(-c2noc(CCCC(=O)NC3CCCC3)n2)cc1	Nrf2 inh 12µM, miR-21 act inconclusive, A549 tox inconclusive (no result: ClpP mod)
CCN1C(=O)C(CC(=O)NC)N(NC(=O)c2ccccc2)C1=S (stereo unspecified)	ClpP mod 25µM
O=C(Nc1ccccc1-c1cn2c(CN3CCNCC3)csc2n1)c1cnc2ccccc2n1	none (no result: TCR act, Nrf2 inh, Nrf2 ARE act, miR-21 act, A549 tox)
COc1ccc(/C=C2\CCCC3C2=NN(C(=O)CSc2ncn[nH]2)C3c2ccc(OC)cc2)cc1 (stereo unspecified)	Nrf2 inh inconclusive
Cc1nc(SCC(=O)NC(=O)NCc2ccccc2)nc(C)c1C	none
CC1CCN(C(=O)COC(=O)c2n[nH]c3ccccc23)CC1	ClpP mod 28µM, Nrf2 inh inconclusive
CCC(=O)N1CCC1(C)C(=O)Nc1cnc2ccccc2c1 (stereo unspecified)	none (no result: TCR act, Nrf2 inh, miR-21 act, A549 tox)
CC1CCCC(C)N1C(=O)CNCc1ccc2c(c1)OCO2 (stereo unspecified)	none
NC(=O)c1cc[n+](Cc2ccccc2Cl)cc1	none (no result: ClpP mod)
CCCSc1ncnc2[nH]ncc12	none (no result: ClpP mod, miR-21 act)
CCCN(CCC)C(=O)C1CCC(CNS(=O)(=O)c2cccc3nsnc23)CC1 (stereo unspecified)	none
CCOc1ccc(OCC)c(NC(=O)CSc2nc3ccccc3c(=O)n2C)c1	Nrf2 inh 10.3µM
Cn1c2ccc(F)cc2c2ncn(CCN3CCOCC3)c(=O)c21	ClpP mod inconclusive
CCc1ccc(-c2cc(C(=O)N/N=C/c3ccccn3)[nH]n2)cc1	none (no result: ClpP mod)
O=C(C1CCC(CNS(=O)(=O)c2cccc3nsnc23)CC1)N1CCN(c2ccccn2)CC1 (stereo unspecified)	Nrf2 inh 21µM
c1ccc2c(c1)nnn2-c1ncnc2sccc12	Nrf2 inh inconclusive, Nrf2 ARE act 3.98µM
Cc1cc(C)cc(C(=O)Nc2c(C(=O)Nc3ccccc3F)oc3ccccc23)c1	ClpP mod 12.6µM (no result: TCR act)
CC(=O)Nc1ccc(NCC(O)COc2ccccc2)cc1 (stereo unspecified)	none (no result: Nrf2 inh)
COc1ccc(NC(=O)CN(C)C(=O)c2sc3cc(Cl)ccc3c2Cl)cc1	ClpP mod 28µM, Nrf2 inh inconclusive (no result: miR-21 act)
O=Nc1ccc(/C=C/c2ccnc3ccccc23)cc1	none (no result: TCR act, Nrf2 inh, Nrf2 ARE act, miR-21 act, A549 tox)
NC(=O)c1c(NC(=O)c2ccccc2)sc2c1CCc1ccccc1-2	ClpP mod 31.6µM, Nrf2 inh inconclusive
